The whole screen tested about 220,000 compounds, of which about 16,000 (7.3%) were called active. Another 25% or so got no clear call; they are omitted. Calls follow the shape of the dose curve; as a rule, active = well fitted inhibition curve with a large enough effect (not every such curve was filed as active); inconclusive = small, poorly fitted or top-dose-only effect, or another doubt; inactive = no such curve, though single readings can be large or run the other way. The full list was thinned out, with actives kept by preference.
These compounds were tested against Aldehyde dehydrogenase 1A1 (Homo sapiens) (UniProt P00352) (assay: qHTS Assay for Inhibitors of Aldehyde Dehydrogenase 1 (ALDH1A1)). Conditions: Purified ALDH1A1, NADH fluorescence, propionaldehyde substrate; series mostly up to 75.3 µM; activity, negative = inhibition: at the top concentration.
Aldehyde dehydrogenase 1A1 (Homo sapiens), sequence (P00352 whole entry, looked up): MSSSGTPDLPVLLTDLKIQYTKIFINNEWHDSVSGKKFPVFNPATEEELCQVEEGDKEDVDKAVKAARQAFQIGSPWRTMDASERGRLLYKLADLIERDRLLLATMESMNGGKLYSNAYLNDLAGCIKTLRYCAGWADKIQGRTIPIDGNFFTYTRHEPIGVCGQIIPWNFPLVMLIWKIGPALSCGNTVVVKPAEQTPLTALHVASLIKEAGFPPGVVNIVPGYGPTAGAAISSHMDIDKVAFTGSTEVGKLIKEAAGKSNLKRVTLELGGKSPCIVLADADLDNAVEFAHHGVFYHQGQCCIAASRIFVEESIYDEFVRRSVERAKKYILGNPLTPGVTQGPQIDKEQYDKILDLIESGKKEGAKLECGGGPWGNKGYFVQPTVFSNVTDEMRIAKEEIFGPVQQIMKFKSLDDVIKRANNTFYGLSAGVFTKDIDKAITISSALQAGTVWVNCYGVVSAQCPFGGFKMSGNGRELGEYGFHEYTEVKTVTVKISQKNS

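For activity, negative = inhibition in this document: plate controls were no enzyme wells and a reference inhibitor.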
Potency is read from the fitted curve at half-maximal effect.

activity, negative = inhibition, inactive:
COC(=O)C1=C(C(=O)OC)[C@@H]2N(C)c3ccccc3[C@@]23C[C@@H](C(=O)OC)N(C(=O)c2ccco2)C3=N1 11.6% [at 13.5 µM]
O=[N+]([O-])c1ccc2oc(-c3cccc(O)c3)nc2c1 3.55%
O=[N+]([O-])c1ccccc1Nc1ccc(O)cc1 -3.44%
CC(=O)Nc1ccc(C(=O)/C=C/c2ccc[nH]2)cc1 -1.58%
CN(C)C(=O)CSc1n[nH]c(-c2ccco2)n1 5.16%
CCCc1nc(NCc2ccc3c(c2)OCO3)c2nnn(Cc3ccccc3Cl)c2n1 -3.33%
Cc1cc(C)nc(SCC(=O)N(C)C)n1 13.8%
COC(=O)C1=C(C(=O)OC)[C@@H]2N(Cc3ccccc3)c3ccccc3[C@@]23C[C@@H](C(=O)OC)N(S(=O)(=O)c2ccc(C(F)(F)F)cc2)C3=N1 3.2% [at 13.5 µM]
Cc1cc2c(cc1C)[n+](C)cn2CC(O)COCC1CC=CCC1 (stereo unspecified) -2.51%
NS(=O)(=O)c1ccc(CNC(=O)c2ccc(Cl)cc2[N+](=O)[O-])cc1 -11.9%
Cc1cc(/C=C2/SC(=O)N(CC(=O)N3CCCC3)C2=O)ccc1N1CCOCC1 5.53%
CCOC(=O)c1cnc2[nH]c3ccccc3n2c1=O -6.72%
CCCCN(C)CCC(=O)Nc1ccc(Cl)cc1 6.04%
CS(=O)(=O)N(Cc1ccccc1Cl)c1ccc(C(=O)NCc2cccnc2)cc1 -5.16%
C/C(=N\NC(=O)NC1CCCCC1)c1ccc(OC(F)F)cc1OC(F)F -6.28%
CCOc1ccc(NC(=O)C2CCCN(C(=O)Nc3ccccc3)C2)cc1 (stereo unspecified) 5.91%
CSc1cccc(NC(=S)N(Cc2ccccc2)Cc2ccccn2)c1 -2.76%
CC(=O)c1ccc(NC(=O)CSC(=S)N2CCCC2)cc1 -1.69%
COc1ccc(CC(NC(C)=O)C(=O)NC2CCN(C(=O)C3CC3)CC2)cc1OC (stereo unspecified) 5.16%
COc1ccc(S(=O)(=O)N2CCCCCC2)cc1C(=O)OCC(=O)Nc1cc(C)on1 31.2%
O=C(c1ccc(F)cc1)N1CCC(n2nnc3ccccc32)CC1 -4.1%
CC(=O)Oc1cccc(N2C(=O)C3CC=C(Cl)CC3C2=O)c1 (stereo unspecified) -4.18%
CSc1ccc(CNCCN2CCOCC2)cc1 -2.14%
CC1=NN(C(=O)c2ccc(Br)cc2)C(O)(c2ccccc2)C1 (stereo unspecified) -5.04%
COc1ccc2c(c1)CCc1c(C(=O)Nc3c(C)n(C)n(-c4ccccc4)c3=O)noc1-2 -2.21%
Cc1cccc(C)c1NC(=O)c1ccc(CN2CCc3ccccc3C2)cc1 4.47%
O=c1oc(-c2ccco2)nc2sc3c(c12)CCCCC3 -4.5%
O=S(=O)(NC1CC1)c1ccc2c3c(cccc13)CC2 -5.31%
CCOc1ccc(C(=O)Nc2cccc(SC)c2)cc1 2.45%
CCOC(=O)/C=c1\s/c(=C\c2ccc(C#N)cc2)c(=O)n1CC(=O)Nc1cccc(C)c1C 1.24%
O=[N+]([O-])c1ccc(NCCCN2CCOCC2)c(Cl)c1 20.4%
COc1ccc(OCc2cn3c(C)cc(C)nc3n2)cc1 1.75%
Cc1[nH]c2ccccc2c1CCN(Cc1cccs1)C(=S)NC(C)(C)C 8.44%
Cc1ccc(C(=O)N/C(=C/c2cccs2)C(=O)N2CCCCC2)cc1 -6.46%
Cc1cccc(C2c3[nH]c4ccccc4c3CCN2C(=O)c2cc(-c3cccn3C)n[nH]2)n1 (stereo unspecified) -6.8%
CN1CCC(OC(=O)COc2ccc(Cl)cc2Cl)CC1 4.24%
O=C(c1cc(-c2ccccc2O)on1)N1CCCC1 -10.4%
Cc1[nH]c2c(C(=O)N3CCCC(CCC(=O)NCc4ccccc4F)C3)cccc2c1C (stereo unspecified) -12.1%
C=C(C)COc1ccc(-c2nc(N)ncc2-c2ccccc2OC)c(O)c1 -14.6%
NCCCC[C@@H]1NC(=O)[C@H](CCC(=O)O)NC(=O)c2cc([N+](=O)[O-])cc(I)c2NCC[C@@H](C(N)=O)NC1=O -5.03%
Cc1nc2cnc(Nc3ccccc3)nc2n(Cc2ccc(F)cc2)c1=O -0.0659%
CCN1CCN(CCCCOc2ccccc2F)CC1 -7.76%
Cc1cccc(NC(=O)Nc2ccc3c(c2)OCO3)n1 -5.97%
CCOC(=O)CSc1nnc(CNc2nc(-c3ccccc3)cs2)n1C -3.03%
Cc1nnsc1C(=O)NCc1c(F)cccc1Cl 9.4%
O=[N+]([O-])c1ccccc1OCCCCN1CCCCC1 5.91%
COc1ccc(NC(=O)COc2ccc(C(=O)OCC(=O)N(C)C3CCS(=O)(=O)C3)cc2OC)cc1 (stereo unspecified) -5.23%
O=C(O)c1cc(Cl)c(Cl)cc1C(=O)Nc1cccc2ncccc12 2.26%
CCc1[nH]nc(C(=O)N2CCCC(CNS(=O)(=O)c3cccs3)C2)c1C (stereo unspecified) 3.5%
O=C(NCCCN1CCN(Cc2ccccc2)CC1)C1CCN(S(=O)(=O)N2CCCC2)CC1 -7.82%
COc1c(C(C)C)oc2cc3oc(=O)ccc3cc12 -1.48%
Cc1ccc(NC(=S)N(CCN(C)C)Cc2cccs2)cc1C 4.01%
Cc1cccc(C)c1NC(=O)CSc1ccc([N+](=O)[O-])cn1 5.34%
Cn1cccc1/C=C1\SC(=O)N(CC(=O)Nc2ccc(F)cc2)C1=O 6.89%
O=C1N=C2SCCN2/C1=C\c1c(Cl)cccc1Cl -0.867%
Nc1ccc(S(=O)(=O)Nc2nccc(/C=C/c3ccc(Br)s3)n2)cc1 -11.9%
Cc1ccccc1NC(=O)NNC(=O)OC(C)(C)C -0.0746%
CC(O)[C@@H](N)C(=O)O (stereo partly specified) 16.9%
O=C(Cn1nnc2ccccc2c1=O)NCc1ccc(Cl)cc1 0.87%
CNC(=O)c1ccc(NC(=O)c2cccc(C(F)(F)F)c2)cc1 2.1%
COc1ccc(OC)c(NC(=O)N[C@H](Cc2ccccc2)C(=O)NN)c1 0.169%
CCc1nnc(NS(=O)(=O)c2ccc(NS(=O)(=O)c3ccccc3)cc2)s1 15.8%
Cc1cc(C)c(OCCN2CC(C)OC(C)C2)c(Br)c1 (stereo unspecified) -12.9%
Cc1cc(C)cc(NC(=S)NCCCN2CCOCC2)c1 5.26%
O=C(Nc1ccc(Cl)cn1)c1ccc2c(c1)OCCO2 3.42%
C[C@H]1Cc2c(-c3ccccc3)nc3c(c2CO1)CN(S(=O)(=O)c1ccc(Cl)c2nonc12)CC3 -9.79% [at 13.5 µM]
COc1ccc(CC(NC(C)=O)C(=O)NC2CCN(C(=O)c3ccc(OC)c(OC)c3)CC2)cc1OC (stereo unspecified) 4.43%
Cc1ccc(CN2CCN(Cc3ccc4ncccc4c3)CC2CCO)cc1 (stereo unspecified) 10.3%
CCOc1ccc(C(CC(=O)O)NC(=O)C23CC4CC(CC(C4)C2)C3)cc1OC (stereo unspecified) 3.06%
Cc1ccc(-c2csc(NC(=O)c3cnccn3)n2)cc1C 0.726%
Cc1ccnc(Nc2nc3ccccc3s2)n1 3.21%
O=c1[nH][nH]c(=O)c2cc(N3CCCC3)ccc12 -1.14%
O=C(CSc1nnc(-c2cccs2)n1-c1ccccc1)NCc1ccco1 1.5%
CN1CCN(C2=NCCO2)CC1 4.37%
CCOC(=O)CSc1nnc(-c2ccc([N+](=O)[O-])cc2)o1 -13.6%
O=C(CCc1ccc(S(=O)(=O)N2CCOCC2)cc1)NN=C1CCCCCCC1 -9.69%
Cc1ccc(S(=O)(=O)N2CCC(C(=O)NCC3CCCO3)CC2)cc1 (stereo unspecified) 15.3%
CCn1c(SCC(=O)Nc2nccs2)nnc1-c1ccco1 -1.17%
Cc1ccc(C(NC(=O)N2CCCC2)C(Cl)(Cl)Cl)cc1F (stereo unspecified) 8.02%
CCCn1c(SCC(=O)N2CCc3ccccc32)nnc1-c1ccncc1 -2.33%
Cn1c(Cc2cccc3ccccc23)nnc1SCC(=O)N1CCN(c2cccc(Cl)c2)CC1 -8.34%
CC(C)[C@@H]1NC(=O)c2cc([N+](=O)[O-])cc(I)c2NCCC[C@@H](C(=O)NC(CC(=O)O)C(N)=O)NC(=O)[C@H](CO)NC1=O (stereo partly specified) 3.65%

Potency, active:
COc1ccc(S(=O)(=O)Nc2ccc(O)c(Sc3nc4ccccc4s3)c2)cc1 17.8 µM
CCCn1c(SCC(=O)c2ccc3c(c2)OCCO3)nnc1C(C)C 20 µM
COc1cccc(OCCCN2CCCCCC2)c1 14.1 µM
S=c1ccc2ccccc2[nH]1 25.1 µM
O=C(CN1C(=O)/C(=C/c2ccccc2F)Sc2ccccc21)NCc1cccnc1 20 µM
COc1ccc(C2/C(=C(/O)c3ccc(OC(C)C)cc3)C(=O)C(=O)N2CCCN2CCOCC2)cc1 (stereo unspecified) 25.1 µM
COc1ccccc1NC(=O)CSc1nnc(Cc2cccn2C)n1-c1ccc(F)cc1 17.8 µM
COc1ccc(S(=O)(=O)Nc2ccc(S(=O)(=O)N3CCCCC3)cc2)cc1OC 0.562 µM
CCn1c(Cc2cccs2)nnc1SCC(=O)c1ccc(C)cc1 22.4 µM
COc1ccc(-c2nc3c(c4c2C[C@H](c2ccccc2)OC4)CN(C(=O)C2CC2)CC3)c(C)c1 0.398 µM
CN(C)c1ccc(C2Nc3ccccc3C(=O)N2NS(=O)(=O)c2ccccc2)cc1 (stereo unspecified) 25.1 µM
CCOC(=O)c1sc(NC(=O)CCN2CCOCC2)c(C(=O)OCC)c1C 17.8 µM
CC(=O)c1ccc(S(=O)(=O)Nc2ccc(C(=O)NCC(c3ccccc3)N(C)C)cc2)cc1 (stereo unspecified) 2.82 µM
CCOc1ccc(C(C)=O)cc1COC(=O)c1cnc(Cl)c(Cl)c1 0.708 µM
Cc1ccc(C(=O)CNc2ccc(F)cc2)cc1 11.2 µM
CCNc1ccc(C(=O)OCC(=O)N2c3ccccc3NC(=O)C2(C)C)cc1[N+](=O)[O-] 11.2 µM
COC(=O)c1sc(=S)n(-c2ccccc2)c1N 7.08 µM
CC(=O)COc1ccc2c(-c3ccccc3)cc(=O)oc2c1 6.31 µM
Cn1c(=O)c([N+](=O)[O-])c(Oc2ccccc2)c2ccccc21 17.8 µM
Oc1oc(-c2ccccc2Br)nc1/C=N/c1ccccn1 11.2 µM
COc1cc(SC#N)ccc1N=Cc1c(C)[nH]n(-c2ccc(C)cc2)c1=O 0.631 µM
Cc1ccc(C2NC(=S)NC3=C2N2CCC3CC2)cc1 (stereo unspecified) 8.91 µM
CC1=C(C(N)=O)C(c2ccc3c(c2)OCO3)n2nc(-c3cccc(C)c3)nc2N1 (stereo unspecified) 3.55 µM

Potency, inactive:
CCN(CC)N=Nc1cccc(NC(C)=O)c1

Source: PubChem BioAssay AID1030 (National Center for Advancing Translational Sciences (NCATS), 2008)
